Source: PubChem BioAssay (NCI)
The panel holds about 79,000 compounds, 15% with a hit somewhere; the sample as a whole holds those more often. Calls of active or inactive are those of the source. Cut-off read from the data, not from the text of the source: active = growth inhibition above about 70%; inactive = the rest.

Legend:
[1] = NCI Yeast Anticancer Drug Screen. Data for the mec2-1 strain (AID 157); conditions: S. cerevisiae mec2-1 strain, active compounds read high
Procedure, shortened: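 Using mec2-1 yeast: add compound, measure growth, express inhibition versus vehicle-treated cultures.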

[2] = NCI Yeast Anticancer Drug Screen. Data for the rad14 strain (AID 159);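 note: 0% = growth of vehicle-treated control cultures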; conditions: S. cerevisiae rad14 strain growth inhibition, active compounds read high
Procedure, shortened: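 Here, inhibition of yeast growth was measured after compound exposure, using a strain with a genetic defect in DNA damage repair and vehicle-treated cultures as the reference.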

[3] = NCI Yeast Anticancer Drug Screen. Data for the sgs1 mgt1 strain (AID 161);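 note: 0% = growth of cultures given vehicle only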; conditions: S. cerevisiae sgs1 mgt1 strain, active compounds read high
Procedure, shortened: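 Yeast cells carrying a defined DNA-repair defect were exposed to test compounds. Growth inhibition was measured relative to vehicle-treated controls.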

[4] = NCI Yeast Anticancer Drug Screen. Data for the CLN2oe strain (AID 163);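 note: 0% = growth of vehicle-only control cultures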; conditions: S. cerevisiae CLN2oe strain, active compounds read high
Procedure, shortened: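 Whole-cell yeast growth assay. A strain engineered for altered cell-cycle control received compound, and inhibition relative to vehicle-treated cultures was recorded.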

[5] = NCI Yeast Anticancer Drug Screen. Data for the cln2 rad14 strain (AID 165);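 note: 0% = growth equal to vehicle treated cultures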; conditions: S. cerevisiae cln2 rad14 strain, active compounds read high
Procedure, shortened: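 Yeast strain cln2 rad14, bearing defects in cell cycle control and DNA repair, serves as the test system; values reflect growth inhibition compared with vehicle.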

[6] = NCI Yeast Anticancer Drug Screen. Data for the bub3 strain (AID 167); conditions: S. cerevisiae bub3 mutant strain, active compounds read high
Procedure, shortened: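 Whole-cell yeast assay. The mutant strain was incubated with compounds, and growth inhibition was determined by comparison with vehicle-treated cells.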

[7] = NCI Yeast Anticancer Drug Screen. Data for the mlh1 strain (AID 171);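 note: 0% = growth of vehicle-treated control cultures of the same strain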; conditions: S. cerevisiae mlh1 strain growth inhibition, active compounds read high
Procedure, shortened: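 A yeast strain with a defined genetic lesion serves as the test organism. Cultures receive compound or vehicle, and growth is measured.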

[8] = NCI Yeast Anticancer Drug Screen. Data for the sgs1 strain (AID 173);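 note: 0% = growth of vehicle-only control cultures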; conditions: S. cerevisiae sgs1 mutant, active compounds read high
Procedure, shortened: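 A genetically defined yeast mutant is incubated with the test compound, and its growth is compared to that of the same strain given vehicle.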

[9] = NCI Yeast Anticancer Drug Screen. Data for the mlh1 rad18 strain (AID 175); conditions: S. cerevisiae mlh1 rad18 strain growth inhibition, active compounds read high
Procedure, shortened: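 Steps: expose repair-defective yeast to compound; measure growth; express inhibition against vehicle-treated controls.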

[10] = NCI Yeast Anticancer Drug Screen. Data for the rad18 strain (AID 177); conditions: S. cerevisiae rad18 mutant growth inhibition, active compounds read high
Procedure, shortened: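 Measured value is growth inhibition of a yeast strain bearing a DNA repair alteration, referenced to vehicle-treated cells.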

[11] = NCI Yeast Anticancer Drug Screen. Data for the rad52 strain (AID 147);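 note: 0% = growth of vehicle-treated control cultures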; conditions: S. cerevisiae rad52 mutant growth inhibition, active compounds read high
Procedure, shortened: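 Here a repair-compromised yeast strain receives each compound; its growth is then quantified and normalised to vehicle-only controls.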

[12] = NCI Yeast Anticancer Drug Screen. Data for the wt1 strain (AID 149);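 note: 0% = growth of vehicle-treated wt1 cultures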; conditions: S. cerevisiae wt1 strain (SPY 50644) growth inhibition, active compounds read high
Procedure, shortened: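 Measured: growth of wt1 yeast under compound versus vehicle treatment, reported as inhibition.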

[13] = NCI Yeast Anticancer Drug Screen. Data for the rad50EPP+ strain (AID 151);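 note: 0% = growth of vehicle-treated control cultures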; conditions: S. cerevisiae rad50 mutant strain, active compounds read high
Procedure, shortened: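 Read-out is yeast growth inhibition relative to vehicle; cells used were the rad50EPP+ strain.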

[14] = NCI Yeast Anticancer Drug Screen. Data for the mgt1 strain (AID 153); conditions: S. cerevisiae mgt1 mutant growth inhibition, active compounds read high
Procedure, shortened: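 Measured: inhibition of mgt1 yeast growth by compound, normalized to vehicle-treated cultures.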

[15] = NCI Yeast Anticancer Drug Screen. Data for the rad50 strain (AID 155);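 note: 0% = growth of vehicle-only cultures of the same strain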; conditions: S. cerevisiae rad50 strain growth inhibition, active compounds read high
Procedure, shortened: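 Growth of the mutant yeast was measured after compound exposure and referenced to vehicle-treated cultures.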

[16] = at 5.0 µM (retest, dose inferred, filed as 0.5)
[17] = at 50.0 µM (retest, dose inferred, filed as 5.0)

Measured: growth inhibition

CC1(C)CC(=O)C(C(=O)Nc2cccs2)=C(O)C1
active: [1]; at 33.0 µM 78% | [1]; at 50.0 µM 93% | [1]; at 100.0 µM 98% | [2]; at 33.0 µM 92% | [2]; at 100.0 µM 98% | [3]; at 50.0 µM 93.3% | [4]; at 100.0 µM 99% | [5]; at 50.0 µM 89.4% | [6]; at 33.0 µM 82% | [6]; [17] 70% | [6]; at 50.0 µM 90.8% | [6]; at 100.0 µM 99% | [7]; at 33.0 µM 92% | [7]; at 100.0 µM 99% | [8]; at 33.0 µM 88% | [8]; at 100.0 µM 99% | [9]; at 50.0 µM 90.4% | [10]; at 100.0 µM 99%
inactive: [1]; [16] 6% | [1]; at 11.0 µM 20% | [1]; [17] 49% | [2]; at 1.2 µM -10% | [2]; at 3.7 µM 2% | [2]; at 11.0 µM 10% | [3]; [16] -5% | [3]; [17] 61% | [4]; at 1.2 µM 15% | [4]; at 3.7 µM 26% | [4]; at 11.0 µM 29% | [4]; at 33.0 µM 63% | [5]; [16] 23% | [5]; [17] 37% | [6]; at 1.2 µM 26% | [6]; at 3.7 µM 23% | [6]; [16] 16% | [6]; at 11.0 µM 41% | [7]; at 1.2 µM 1% | [7]; at 3.7 µM 4% | [7]; at 11.0 µM 30% | [8]; at 1.2 µM 8% | [8]; at 3.7 µM 23% | [8]; at 11.0 µM 38% | [9]; [16] -36% | [9]; [17] 2% | [10]; at 1.2 µM 1% | [10]; at 3.7 µM 1% | [10]; at 11.0 µM 7% | [10]; at 33.0 µM 48%

O=C(NC(N1CCN(c2cc3c(cc2F)c(=O)c(C(=O)O)cn3C2CC2)CC1)(C(F)(F)F)C(F)(F)F)c1ccccc1
inactive: [11]; at 1.2 µM -2% | [11]; at 3.7 µM 1% | [11]; at 11.0 µM 17% | [12]; at 1.2 µM -2% | [12]; at 3.7 µM -3% | [12]; at 11.0 µM -1% | [12]; at 33.0 µM 8% | [12]; at 100.0 µM 40% | [13]; at 1.2 µM -2% | [13]; at 3.7 µM -1% | [13]; at 11.0 µM 4% | [13]; at 33.0 µM 27% | [13]; at 100.0 µM 40% | [14]; at 1.2 µM -1% | [14]; at 3.7 µM -2% | [14]; at 11.0 µM -2% | [14]; at 33.0 µM 6% | [14]; at 100.0 µM 42% | [15]; at 1.2 µM -1% | [15]; at 3.7 µM 5% | [15]; [16] -1% | [15]; at 11.0 µM 19% | [15]; at 50.0 µM 46.8% | [1]; at 1.2 µM -2% | [1]; at 3.7 µM -3% | [1]; [16] 3% | [1]; at 11.0 µM 0% | [1]; at 33.0 µM 35% | [1]; [17] 35% | [1]; at 50.0 µM -19.2% | [1]; at 100.0 µM 67% | [2]; at 1.2 µM -2% | [2]; at 3.7 µM -1% | [2]; at 11.0 µM 2% | [2]; at 33.0 µM 19% | [2]; at 100.0 µM 44% | [3]; [16] 4% | [3]; [17] 25% | [3]; at 50.0 µM 11.2% | [4]; at 1.2 µM 2% | [4]; at 3.7 µM 0% | [4]; at 11.0 µM 1% | [4]; at 33.0 µM 15% | [4]; at 100.0 µM 58% | [5]; [16] -3% | [5]; [17] 20% | [5]; at 50.0 µM 33.9% | [6]; at 1.2 µM 0% | [6]; at 3.7 µM -1% | [6]; [16] -7% | [6]; at 11.0 µM 1% | [6]; at 33.0 µM 2% | [6]; [17] 6% | [6]; at 50.0 µM -13.9% | [6]; at 100.0 µM 48% | [7]; at 1.2 µM -4% | [7]; at 3.7 µM -2% | [7]; at 11.0 µM 0% | [7]; at 33.0 µM 11% | [7]; at 100.0 µM 39% | [8]; at 1.2 µM -3% | [8]; at 3.7 µM -2% | [8]; at 11.0 µM 1% | [8]; at 33.0 µM 29% | [8]; at 100.0 µM 58% | [9]; [16] -5% | [9]; at 50.0 µM -1.3% | [10]; at 1.2 µM -3% | [10]; at 3.7 µM -2% | [10]; at 11.0 µM -1% | [10]; at 33.0 µM 20% | [10]; at 100.0 µM 52%
active: [11]; at 33.0 µM 90% | [11]; at 100.0 µM 90% | [15]; at 33.0 µM 88% | [15]; [17] 96% | [15]; at 100.0 µM 91% | [9]; [17] 80%
